Measured values published in PubChem BioAssay (Tox21).
Results filed as inconclusive are left out. Values without a mark were called inactive. Activity calls are given as the source filed them. Calls follow the shape of the dose curve; as a rule, active = well fitted cell-killing curve with a large enough effect in the repeat runs; inconclusive = weak or mixed curves, or effect the other way; inactive = flat fitted curve, though single readings scatter.

experiment: qHTS assay to identify small molecule agonists of the estrogen receptor beta (ER-beta) signaling pathway - cell viability counter screen (AID 1259380); conditions: ER-beta-bla HEK293T viability, CellTiter-Glo luminescence, 16 h; series mostly up to 92.4 µM; activity change, negative = cytotoxicity: at the top concentration; also: nearly all actives have a fitted effect of over 30% in size
Description: National Center for Advancing Translational Sciences [NCATS]
NIH Chemical Genomics Center [NCGC]
U.S. Environmental Protection Agency [EPA]
National Institutes of Environmental Health Sciences [NIEHS]
National Toxicology Program [NTP]
U.S. Food and Drug Administration [FDA]
Estrogen receptor (ER), a nuclear hormone receptor, plays an important role in development, metabolic homeostasis and reproduction. Two subtypes of ER, ER-alpha and ER-beta, have similar expression patterns with some uniqueness in both types. Endocrine disrupting chemicals (EDCs) and their interactions with steroid hormone receptors like ER causes disruption of normal endocrine function. To identify the compounds that activate ER signaling, an ER beta-UAS-bla GripTite cell line (Life Technologies, Madison, WI, USA) containing a beta-lactamase reporter gene under the control of an UAS response element was used to screen Tox21 10K compound library. The cytotoxicity of the Tox21 compound library against the ER-beta-bla cell line was tested in parallel by measuring the cell viability using CellTiter-Glo assay in the same wells.
Tox21 Assay Protocol Summary:
ER-beta-UAS-bla HEK293T cells were dispensed at 2,000 cells/5 uL of assay medium containing 2% charcoal stripped FBS per well into black wall/clear-bottom 1536-well plates using a Multidrop Combi (ThermoFisher Scientific, Waltham, MA) dispenser. After the assay plates were incubated at a 37C and 5% CO2 for 6 hr, 23 nL of compounds dissolved in DMSO, positive controls or DMSO only was transferred to the assay plate by a Pintool station (Kalypsys, San Diego, CA). The plates were incubated at 37C and 5% CO2 for 16 hr. Then 1 uL of LiveBLAzerTM B/G FRET substrate was added using a BioRAPTR FRD (Flying Reagent Dispenser, Aurora Discovery, San Diego, CA) and then the plates were incubated at room temperature for 2 hours, and fluorescence intensity was measured by an Envision plate reader (PerkinElmer, Shelton, CT). For cell viability readout that measures cytotoxicity, 4 uL/well of CellTiter-Glo reagent was added into the assay plates using a FRD. After 30 min incubation at room temperature, the luminescence intensity in the plates was measured using a ViewLux (PerkinElmer) plate reader.
% is scaled to controls: 0 for no effect and ±100 for the full control effect.

Row | Structure (SMILES) | Potency | activity change, negative = cytotoxicity
1 | O=C1CCCCCCCCCCCN1 | inactive | –
2 | c1ccc(CC2=NCCN2)cc1 | – | 7.19% [at 42.5 µM]
3 | CCO[Si](CCC1CCC2OC2C1)(OCC)OCC (stereo not given) | – | 0.387%
4 | CCC(=O)OC(C)c1ccccc1 (stereo not given) | – | 8.09%
5 | CCOC(=O)Nc1ccc(NCc2ccc(F)cc2)nc1N | – | -11.6% [at 42.5 µM]
6 | CC(C[N+](C)(C)C)OC(N)=O (stereo not given) | – | 2.21% [at 42.5 µM]
7 | OC[C@]1(O)OC[C@@H](O)[C@H](O)[C@@H]1O | inactive | –
8 | CCN(CC)CCOCCOC(=O)C1(c2ccccc2)CCCC1 | – | -14% [at 42.5 µM]
9 | CCCCCOC(=O)CCCCC | – | 4.87%
10 | COC(=O)c1c(Cl)c(Cl)c(C(=O)OC)c(Cl)c1Cl | – | 2.97%
11 | CC(=O)N(CC(O)CO)c1c(I)c(C(=O)NCCO)c(I)c(C(=O)NCC(O)CO)c1I (stereo not given) | – | 7.39% [at 42.5 µM]
12 | NCCCNCCSP(=O)(O)O | – | 0.895% [at 8.39 µM]
13 | O=S(O)CO | – | 6.54%
14 | CC(=O)OCC(CCn1cnc2cnc(N)nc21)COC(C)=O | – | 4.39% [at 42.5 µM]
15 | C=C(C)C(=O)OCCCCCCCC(C)C | – | 1.74%
16 | NC(CSCC(=O)O)C(=O)O (stereo not given) | – | -0.119% [at 42.5 µM]
17 | CCc1nccnc1CC | – | 3.58% [at 19 µM]
18 | COc1ccccc1OCC(O)CN1CCN(CC(=O)Nc2c(C)cccc2C)CC1 (stereo not given) | – | -1.39% [at 42.5 µM]
19 | O=C1CCCC(=O)C1 | – | 2.56%
20 | O=c1n(CCO)c(=O)n(CCO)c(=O)n1CCO | – | 4.21%

Row | Structure (SMILES) | Potency | activity change, negative = cytotoxicity
21 | CCOC(=O)CC(C)=O | – | 2.7%
22 | CC(C)c1cc2c(cc1S(=O)(=O)O)[C@@]1(C)CCC[C@@](C)(C(=O)O)[C@@H]1CC2 | – | 0.546% [at 42.5 µM]
23 | O=C(O)c1ccccc1OP(=O)(O)O | – | -0.123% [at 42.5 µM]
24 | C[N+](C)(C)CCCCCC[N+](C)(C)C | inactive | –
25 | CN(C)CCCNCCCN(C)C | – | 1.98%
26 | O=Cc1cccc([N+](=O)[O-])c1 | – | 0.343%
27 | OCCOc1ccc(OCCO)cc1 | – | 5.24%
28 | CC(=O)OC/C=C(\C)CC/C=C(\C)CCC=C(C)C | inactive | –
29 | Cn1c(N)c(N=O)c(=O)n(C)c1=O | – | -12.4%
30 | CCc1cccc2c(CCO)c[nH]c12 | – | 0.749% [at 42.5 µM]
31 | C=C[Si](OC(=C)C)(OC(=C)C)OC(=C)C | – | 5.18%
32 | CS(=O)(=O)O | – | 0.966%
33 | CN(C)CCCSc1ccccc1NC(=O)/C=C/c1ccccc1 | – | 2.9% [at 42.5 µM]
34 | N=C(N)c1ccccc1 | – | 2.93%
35 | Cc1ccc(=O)n(-c2ccccc2)c1 | – | 6.38% [at 42.5 µM]
36 | CCCN1CCCC[C@H]1C(=O)Nc1c(C)cccc1C | – | 5.22% [at 42.5 µM]
37 | CC/C=C\CCOC(C)=O | – | 2.15%
38 | CCOC(=O)c1cccc(N)c1 | – | -2.02% [at 42.5 µM]
39 | CCOC(C)(C)C | – | 1.11%
40 | O=C1CC2CC1C1CCCC21 (stereo not given) | – | -2.09%
